Data published in the antibiotic and cytotoxicity screens of Wong et al. (2023).
The campaign covered roughly 39,000 compounds. About 3,300 (8.5%) were called active. The list comes from a sample in which actives are over-represented; it also holds similar structures and randomly drawn compounds.

system: HepG2; test: cytotoxicity call (relative viability < 0.9); conditions: 10 µM

Row | SMILES | cytotoxicity call
1 | C[C@@H]1CN([C@@H](C)CO)C(=O)c2cc(NC(=O)Nc3ccc(C(F)(F)F)cc3)ccc2O[C@@H]1CN(C)Cc1ccc(C(=O)O)cc1 | inactive
2 | CN1C(=O)[C@@H]2CN(c3ncccn3)C[C@@H]2C12CCN(S(C)(=O)=O)CC2 | inactive
3 | C=CCc1ccccc1OCC(O)CNC(C)C.Cl (stereo not drawn) | active
4 | C[C@H](CO)N1C[C@H](C)[C@H](CN(C)Cc2ccccc2)Oc2ccc(NC(=O)Cn3cnnn3)cc2CC1=O | inactive
5 | C[C@H]1CN([C@@H](C)CO)C(=O)Cc2cc(NC(=O)Nc3cccc4ccccc34)ccc2O[C@@H]1CN(C)C(=O)NC1CCCCC1 | inactive
6 | C[C@H](CO)N1C[C@H](C)[C@@H](CN(C)Cc2ccc(-c3ccccc3)cc2)Oc2c(NC(=O)c3ccncc3)cccc2C1=O | active
7 | C[C@@H]1CCCCO[C@@H](CN(C)S(=O)(=O)c2ccc(Cl)cc2)[C@H](C)CN([C@@H](C)CO)C(=O)c2cc(NC(=O)Cc3ccccc3)ccc2O1 | inactive
8 | C[C@@H]1CN([C@@H](C)CO)C(=O)c2cc(N(C)C)ccc2O[C@@H](C)CCCCO[C@H]1CN(C)C(=O)CCCN(C)C | inactive
9 | C[C@H]1CCCCO[C@H](CN(C)Cc2ccc3c(c2)OCO3)[C@@H](C)CN([C@@H](C)CO)C(=O)c2cc(NC(=O)C3CCCCC3)ccc2O1 | inactive
10 | C[C@H]1CN([C@@H](C)CO)C(=O)c2cc(C#Cc3cccc(F)c3)cnc2O[C@@H]1CN(C)CC1CCOCC1 | inactive
11 | C[C@@H]1CN([C@@H](C)CO)C(=O)Cc2cc(NC(=O)NC3CCCCC3)ccc2O[C@H]1CN(C)Cc1ccc(-c2ccccc2)cc1 | inactive
12 | O=C1C(=O)N(C[C@@H](O)COc2cccc3ccccc23)C(=O)C(=O)N1C[C@@H](O)COc1cccc2ccccc12 | inactive
13 | C[C@@H]1CN([C@H](C)CO)S(=O)(=O)c2ccc(C#Cc3ccccc3)cc2O[C@@H]1CN(C)C(=O)Cc1ccccn1 | inactive
14 | Cc1ccc(S(=O)(=O)Nc2ccc3c(c2)C(=O)N([C@@H](C)CO)C[C@@H](C)[C@H](CN(C)Cc2ccc(Cl)c(Cl)c2)O3)cc1 | inactive
15 | C[C@H](CO)N1C[C@H](C)[C@H](CN(C)Cc2ccncc2)Oc2ccc(NS(=O)(=O)c3cccs3)cc2C1=O | inactive
16 | COc1ccc([Si](C)(C)[C@H]2[C@H](CCn3cc([C@H](O)c4ccccc4)nn3)O[C@@]3(C(=O)N(C)c4c(Br)cc(C)cc43)[C@@H]2C)cc1 | active
17 | Cc1noc(C)c1NC(=O)Nc1ccc2c(c1)C(=O)N([C@H](C)CO)C[C@H](C)[C@H](CN(C)S(=O)(=O)c1ccc(F)cc1)OCCCC[C@H](C)O2 | inactive
18 | C[C@H](CO)N1C[C@H](C)[C@H](CN(C)C(=O)c2ccncc2)OCCCC[C@H](C)Oc2ccc(NS(=O)(=O)c3ccc(Cl)cc3)cc2C1=O | inactive
19 | C[C@H]1CCCCO[C@H](CN(C)S(=O)(=O)c2ccccc2)[C@@H](C)CN([C@@H](C)CO)C(=O)c2cc(NC(=O)Nc3ccc4c(c3)OCO4)ccc2O1 | active
20 | C[C@@H]1CN([C@@H](C)CO)C(=O)Cc2cc(NS(=O)(=O)c3ccc(Cl)cc3)ccc2O[C@H]1CN(C)Cc1ccc(C(F)(F)F)cc1 | inactive
21 | C[C@@H]1CCCCO[C@H](CN(C)Cc2ccc(Cl)c(Cl)c2)[C@@H](C)CN([C@@H](C)CO)C(=O)c2cc(N(C)C)ccc2O1 | inactive
22 | C[C@H](CO)N1C[C@H](C)[C@@H](CN(C)S(=O)(=O)c2cn(C)cn2)Oc2ccc(NS(C)(=O)=O)cc2C1=O | inactive
23 | C[C@H](CO)N1C[C@H](C)[C@@H](CN(C)Cc2ccc(-c3ccccc3)cc2)Oc2ccc(NS(=O)(=O)c3ccc(Cl)cc3)cc2CC1=O | inactive

Row | SMILES | cytotoxicity call
24 | CO[C@H]1CN(C)C(=O)c2cc(NC(=O)c3ccc(F)cc3)ccc2OC[C@@H](C)N(C(=O)CN(C)C)C[C@H]1C | inactive
25 | C[C@H](CO)N1C[C@H](C)[C@H](CN(C)Cc2ccc(-c3ccccc3)cc2)Oc2ccc(NC(=O)Cn3cnnn3)cc2C1=O | inactive
26 | COCCOC(=O)N1C(=O)[C@@]2(c3cc(C#CCCO)ccc31)[C@H](C(=O)NC[C@H](O)c1ccccc1)[C@H]1C(=O)O[C@H](c3ccccc3)[C@H](c3ccccc3)N1[C@@H]2c1ccccc1OCCO | inactive
27 | C[C@@H]1CCCCO[C@H](CN(C)C(=O)CCCN(C)C)[C@@H](C)CN([C@H](C)CO)C(=O)c2cc(NC(=O)Nc3ccc(F)cc3)ccc2O1 | inactive
28 | Cc1cc(C(=O)O)sc1[C@@H](N)C(=O)O | inactive
29 | COc1ccc(CN(C)C[C@@H]2OCCCC[C@H](C)Oc3ccc(NC(=O)NC4CCCCC4)cc3C(=O)N([C@H](C)CO)C[C@@H]2C)cc1 | inactive
30 | COc1ccc(NC(=O)N(C)C[C@H]2Oc3ccc(NC(=O)Cn4cnnn4)cc3CC(=O)N([C@H](C)CO)C[C@H]2C)cc1 | inactive
31 | Cc1noc(C)c1NC(=O)Nc1ccc2c(c1)C(=O)N([C@H](C)CO)C[C@H](C)[C@H](CN(C)Cc1ccc(C(=O)Nc3ccccc3N)cc1)OCCCC[C@@H](C)O2 | inactive
32 | C=CCC[C@@H](Cc1ccc(F)cc1)C(=O)OC[C@H](Cc1c[nH]c2ccccc12)NC(=O)[C@H](CC=C)CC(=O)N(CCO)Cc1ccccc1 | inactive
33 | Cc1noc(C)c1NC(=O)Nc1ccc2c(c1)C(=O)N([C@H](C)CO)C[C@H](C)[C@H](CN(C)S(=O)(=O)c1ccc(Cl)cc1)OCCCC[C@@H](C)O2 | inactive
34 | C[C@@H]1CCCCO[C@H](CN(C)S(=O)(=O)c2ccc(F)cc2)[C@@H](C)CN([C@@H](C)CO)C(=O)c2cc(NS(=O)(=O)c3ccc(Cl)cc3)ccc2O1 | inactive
35 | C[C@H]1CN([C@@H](C)CO)C(=O)c2cccc(NC(=O)Nc3ccc(F)cc3)c2O[C@@H]1CN(C)Cc1ccc(Cl)c(Cl)c1 | inactive
36 | C[C@@H]1CN([C@@H](C)CO)C(=O)c2cc(NS(=O)(=O)c3cccs3)ccc2O[C@@H](C)CCCCO[C@@H]1CN(C)CC1CCCCC1 | inactive
37 | O=C(C[C@H]1C[C@H]2c3cc(NC(=O)NC4CCCC4)ccc3O[C@H]2[C@H](CO)O1)NCc1ccc(-c2ccccc2)cc1 | inactive
38 | Cc1noc(C)c1NC(=O)Nc1ccc2c(c1)C(=O)N([C@H](C)CO)C[C@@H](C)[C@H](CN(C)Cc1ccc(Cl)c(Cl)c1)OCCCC[C@@H](C)O2 | inactive
39 | CN1CCC(=C2c3ccccc3CC(=O)c3sccc32)CC1.O=C(O)C=CC(=O)O | inactive
40 | Cc1ccc(S(=O)(=O)Nc2ccc3c(c2)C(=O)N([C@H](C)CO)C[C@@H](C)[C@H](CN(C)Cc2ccc(Oc4ccccc4)cc2)O3)cc1 | active
41 | C[C@@H]1CCCCO[C@@H](CN(C)Cc2ccc(C(=O)O)cc2)[C@H](C)CN([C@H](C)CO)C(=O)c2cc(NC(=O)Nc3ccc4c(c3)OCO4)ccc2O1 | inactive
42 | C[C@@H]1CN([C@H](C)CO)C(=O)c2cccc(NC(=O)NC3CCCCC3)c2O[C@H]1CN(C)Cc1ccc(Cl)c(Cl)c1 | inactive
43 | Cc1ccc(S(=O)(=O)Nc2ccc3c(c2)C(=O)N([C@@H](C)CO)C[C@H](C)[C@H](CN(C)CC2CCCCC2)OCCCC[C@@H](C)O3)cc1 | inactive
44 | COc1cccc(C#Cc2ccc3c(c2)O[C@@H](CN(C)C(C)=O)[C@@H](C)CN([C@@H](C)CO)S3(=O)=O)c1 | active
45 | Cc1ccc(S(=O)(=O)Nc2ccc3c(c2)C(=O)N([C@@H](C)CO)C[C@H](C)[C@@H](CN(C)C(=O)Nc2cccc4ccccc24)O3)cc1 | inactive
46 | CC(=O)c1ccc2c(c1)N(CCCN1CCN(CCO)CC1)c1ccccc1S2.O=C(O)C=CC(=O)O | inactive

Row | SMILES | cytotoxicity call
47 | COc1ccc(NC(=O)Nc2ccc3c(c2)C(=O)N([C@@H](C)CO)C[C@H](C)[C@@H](CN(C)Cc2ccccc2)OCCCC[C@H](C)O3)cc1 | inactive
48 | COc1ccc(-c2oc3cc(OC)c(OC)c(OC)c3c(=O)c2OC)cc1 | inactive
49 | C[C@H](CO)N1C[C@H](C)[C@@H](CN(C)C(=O)Nc2ccc(F)cc2)OCCCC[C@H](C)Oc2ccc(NC(=O)Nc3ccc(C(F)(F)F)cc3)cc2C1=O | inactive
50 | COCC(=O)Nc1ccc2c(c1)C(=O)N(C)C[C@@H](OC)[C@H](C)CN(C(=O)Cc1ccccn1)[C@H](C)CO2 | inactive
51 | C[C@@H]1CCCCO[C@@H](CN(C)CC2CC2)[C@H](C)CN([C@H](C)CO)C(=O)c2cc(NC(=O)Nc3ccc4c(c3)OCO4)ccc2O1 | inactive
52 | O=C1c2ccccc2[C@@]2(Cc3ccccc3N(CC(F)(F)F)C2=O)[C@H](c2ccc(CO)cc2)N1C1CCCCC1 | inactive
53 | C[C@@H]1CN([C@@H](C)CO)C(=O)c2cc(NS(=O)(=O)c3ccc(Cl)cc3)ccc2O[C@@H](C)CCCCO[C@@H]1CN(C)Cc1ccc(C(F)(F)F)cc1 | inactive
54 | Cc1ccc(S(=O)(=O)N(C)C[C@H]2OCCCC[C@H](C)Oc3ccc(NC(=O)Nc4ccccc4)cc3C(=O)N([C@@H](C)CO)C[C@@H]2C)cc1 | inactive
55 | C[C@@H]1CN([C@H](C)CO)C(=O)c2cccc(NC(=O)Nc3ccc(C(F)(F)F)cc3)c2O[C@@H]1CN(C)C(=O)NC1CCCCC1 | active
56 | Cc1cc(C)cc(C(=O)N(C)[C@H](Cc2ccc(-c3ccccc3)cc2)C(=O)N[C@@H](Cc2c[nH]c3ccccc23)C(=O)O)c1 | inactive
57 | CCCN(C)C[C@@H]1OCCCC[C@H](C)Oc2ccc(NC(=O)Nc3ccc(F)cc3)cc2C(=O)N([C@H](C)CO)C[C@@H]1C | inactive
58 | Cc1ccc(-c2nc(-c3ccc(Cl)cc3)cs2)cc1F | inactive
59 | C[C@H]1CN([C@@H](C)CO)C(=O)c2cc(NS(C)(=O)=O)ccc2O[C@@H]1CN(C)S(=O)(=O)c1ccc(Cl)cc1 | active
60 | O=C(C[C@@H]1CC[C@@H]2[C@H](COC[C@H](O)CN2Cc2ccccc2F)O1)N[C@H]1CCN(Cc2ccccc2)C1 | inactive
61 | COc1ccc(S(=O)(=O)N(C)C[C@H]2Oc3c(NC(=O)c4ccncc4)cccc3C(=O)N([C@H](C)CO)C[C@@H]2C)cc1 | inactive
62 | C[C@@H]1CN([C@@H](C)CO)C(=O)c2cc(NC(=O)Nc3ccc(F)cc3)ccc2O[C@@H](C)CCCCO[C@H]1CN(C)S(=O)(=O)c1cccs1 | active
63 | C=CC(C)(O)CCC=C(C)C (stereo not drawn) | inactive
64 | C[C@@H]1CN([C@@H](C)CO)C(=O)c2cccc(NS(=O)(=O)c3cccs3)c2O[C@H]1CN(C)S(=O)(=O)c1ccccc1 | inactive
65 | C[C@@H]1CCCCO[C@@H](CN(C)CC2CCCCC2)[C@@H](C)CN([C@@H](C)CO)C(=O)c2cc(NC(=O)Nc3ccc(F)cc3)ccc2O1 | inactive
66 | COc1ccc(/C=C/CN2CCC(C(=O)N[C@@H](c3ccc(-c4ccccc4)cc3)c3cnccn3)CC2)cc1 | active
67 | CC(C)N1C[C@H](C)[C@@H](CN(C)Cc2ccc(Oc3ccccc3)cc2)Oc2c(NC(=O)c3cccnc3)cccc2C1=O | inactive
68 | COc1ccc(S(=O)(=O)N(C)C[C@H]2OCCCC[C@@H](C)Oc3ccc(NS(C)(=O)=O)cc3C(=O)N([C@H](C)CO)C[C@@H]2C)cc1 | inactive
